Some test systems named below: DU-145 prostate; K-562 leukemia; MALME-3M melanoma; MDA-MB-231 breast; RXF 393 renal; SF-268 CNS; SF-295 CNS; SF-539 CNS; UACC-257 melanoma; M14 melanoma; HCT-15 colon; HT29 colon; SNB-75 CNS; SNB-19 CNS; U251 CNS; PC-3 prostate; SK-MEL-5 melanoma; UACC-62 melanoma; LOX IMVI melanoma; SK-MEL-28 melanoma.
Test in all cases: NCI-60 one-dose screen, 48 h (100 = growth as untreated, 0 = no growth, -100 = all killed)
What all share (details): 10 µM unless noted

The panel holds about 83,000 compounds, 20% with a hit somewhere; the sample as a whole holds those more often.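 The test compound was applied at a single concentration to cells in 96-well plates for 48 hours, and percent growth was recorded.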 Values without a mark were called inactive. Calls of active or inactive are those of the source. The calls were made as follows: active = growth percent below 10; inactive = the rest.

`CS(=O)(=O)Nc1cc(-c2cc3ncc(C#N)c(Nc4ccc(Oc5ccccc5)c(Cl)c4)c3s2)cnc1Cl`: the growth is 48.1% in the assay with DU-145 prostate; 51.5% with K-562 leukemia; 74.5% with MALME-3M melanoma; 45.3% in the assay with MDA-MB-231 breast; 15.9% with RXF 393 renal; 52.8% in the assay with SF-268 CNS. The growth is 38.4% in the assay on SF-295 CNS; 57.8% in the assay on SF-539 CNS; 68.2% in the assay with UACC-257 melanoma; 50.1% in the assay on M14 melanoma; 37.2% with HCT-15 colon; 57.6% in the assay on HT29 colon. Further, the growth in the assay on SNB-75 CNS is 39.2%; with SNB-19 CNS, 62.8%; in the assay on U251 CNS, 44.6%; in the assay with PC-3 prostate, 45.5%; with SK-MEL-5 melanoma, 52.5%; with UACC-62 melanoma it was 22%. In addition, the growth in the assay on LOX IMVI melanoma is 25.9%; in the assay on SK-MEL-28 melanoma, 62.3%.
For the molecule `CN(C)CCOc1nc2c3cccnc3cc(-c3cccc(Cl)c3)c2c2ncccc12`, the growth in the assay with DU-145 prostate was 14.3%; in the assay with K-562 leukemia, -21% (active); in the assay with MALME-3M melanoma it was -90.4% (active); in the assay on MDA-MB-231 breast, -11.5% (active); in the assay with RXF 393 renal it was -87.4% (active); in the assay with SF-268 CNS it was 27.4%. The growth is 27.9% with SF-295 CNS; 36.3% with SF-539 CNS; -57.5% (active) in the assay on UACC-257 melanoma; -82.1% (active) with M14 melanoma; -10.9% (active) in the assay on HCT-15 colon; 1.5% (active) with HT29 colon. Further, the growth in the assay on SNB-75 CNS is 38.2%; with SNB-19 CNS, 26.4%; in the assay on U251 CNS, 11.2%; in the assay with PC-3 prostate it was 22.4%; in the assay on SK-MEL-5 melanoma, 1.23% (active); in the assay with UACC-62 melanoma, -75.6% (active). The growth is -94.5% (active) in the assay with LOX IMVI melanoma and -81.6% (active) in the assay with SK-MEL-28 melanoma.
Turning to `COc1cc(C(=O)/C=C/c2cn(-c3ccccc3)nc2-c2cccc(Nc3ccnc4cc(Cl)ccc34)c2)cc(OC)c1OC`, the growth with DU-145 prostate was 76.9%; in the assay with K-562 leukemia, 59.5%; with MALME-3M melanoma, 73%; in the assay on MDA-MB-231 breast, 62.9%; in the assay with RXF 393 renal it was 86.7%; with SF-268 CNS, 93.6%. Also, the growth with SF-295 CNS was 117%; in the assay on SF-539 CNS, 98%; in the assay on UACC-257 melanoma, 111%; with M14 melanoma, 100%; with HCT-15 colon, 87.4%; in the assay with HT29 colon, 77.1%. Also, the growth is 107% with SNB-75 CNS; 116% in the assay with SNB-19 CNS; 88.1% with U251 CNS; 107% with PC-3 prostate; 71.4% in the assay on SK-MEL-5 melanoma; 104% in the assay on UACC-62 melanoma. Also, the growth in the assay with LOX IMVI melanoma was 71.5%; with SK-MEL-28 melanoma, 93.9%.
In the case of `CC[C@H](Nc1nc(N)nc(N)c1Cl)c1nc2cccc(NCc3ccc(C(=O)NO)cc3)c2c(=O)n1-c1ccccc1`, the growth in the assay on DU-145 prostate was -0.88% (active); with K-562 leukemia, 3.11% (active); in the assay with MALME-3M melanoma, 20.2%; in the assay on MDA-MB-231 breast, -10.8% (active); with RXF 393 renal, -52.5% (active); in the assay with SF-268 CNS, 4.81% (active). The growth in the assay with SF-295 CNS is 13.2%; with SF-539 CNS, -74.2% (active); in the assay with UACC-257 melanoma it was -0.0784% (active); in the assay with M14 melanoma, -13% (active); in the assay with HCT-15 colon it was 40.9%; in the assay with HT29 colon, 6.69% (active). For the same molecule, the growth with SNB-75 CNS is -3.96% (active); in the assay with SNB-19 CNS, 7.79% (active); in the assay on U251 CNS it was -65.6% (active); with PC-3 prostate it was -57.2% (active); with SK-MEL-5 melanoma, -26.3% (active); with UACC-62 melanoma, -56.8% (active). The growth in the assay with LOX IMVI melanoma was -86.2% (active).
Turning to `CC(OC(=O)Nc1cccc(Cl)c1)C(=O)O` (stereo unspecified), the growth was 113% in the assay with DU-145 prostate; 92.3% in the assay on K-562 leukemia; 116% in the assay on MALME-3M melanoma; 109% in the assay on MDA-MB-231 breast; 98.4% in the assay on RXF 393 renal; 99.6% in the assay on SF-268 CNS. Besides, the growth is 75.3% in the assay with SF-295 CNS; 99.1% in the assay with SF-539 CNS; 91.5% with UACC-257 melanoma; 95.5% in the assay with M14 melanoma; 104% with HCT-15 colon; 102% with HT29 colon. Also, the growth in the assay with SNB-75 CNS is 84.6%; in the assay on SNB-19 CNS, 96.6%; with U251 CNS, 102%; in the assay with PC-3 prostate it was 93%; with SK-MEL-5 melanoma, 107%; in the assay with UACC-62 melanoma it was 91.8%. The growth with LOX IMVI melanoma was 96.9%; in the assay on SK-MEL-28 melanoma, 112%.
As for `COc1ccc(NC(=O)/C=C/c2ccc(Cl)c(Cl)c2)cn1`, the growth in the assay with DU-145 prostate was 96.7%; in the assay with K-562 leukemia it was 58%; with MALME-3M melanoma, 92%; in the assay with MDA-MB-231 breast it was 95%; in the assay on RXF 393 renal, 89.4%; in the assay with SF-268 CNS, 95.7%. For the same molecule, the growth with SF-295 CNS was 84.5%; in the assay with SF-539 CNS it was 98.2%; in the assay on UACC-257 melanoma, 79.9%; in the assay on M14 melanoma, 95.9%; in the assay on HCT-15 colon, 51.6%; in the assay with HT29 colon, 93.5%. In addition, the growth is 102% in the assay with SNB-75 CNS; 91.2% in the assay on SNB-19 CNS; 87.4% with U251 CNS; 74.3% with PC-3 prostate; 71.4% in the assay on SK-MEL-5 melanoma; 77.6% with UACC-62 melanoma. The growth with LOX IMVI melanoma was 93.6%.
For `CCC(C)C1NC(=O)c2nc(oc2-c2ccccc2)-c2csc(n2)-c2csc(n2)-c2nc(oc2C)-c2coc(n2)CNC(=O)C(C(C)CC)NC1=O` (stereo unspecified), the growth in the assay with DU-145 prostate was -90.6% (active); in the assay with K-562 leukemia, -66.3% (active); in the assay with MALME-3M melanoma it was -84.9% (active); with MDA-MB-231 breast, -74.4% (active); in the assay with RXF 393 renal it was -72.5% (active); in the assay on SF-268 CNS it was -66.9% (active). In addition, the growth in the assay on SF-295 CNS was -78.9% (active); with SF-539 CNS, -80.5% (active); in the assay on UACC-257 melanoma, -66.2% (active); in the assay on M14 melanoma, -85.2% (active); in the assay on HCT-15 colon, -77.7% (active); in the assay with HT29 colon, -81.6% (active). The growth with SNB-75 CNS is -86.3% (active); with SNB-19 CNS, -61.3% (active); in the assay with U251 CNS, -83.4% (active); in the assay with PC-3 prostate, -85.6% (active); in the assay on SK-MEL-5 melanoma, -91.3% (active); in the assay on UACC-62 melanoma it was -70.5% (active). For the same molecule, the growth in the assay on LOX IMVI melanoma was -72.4% (active).
For the molecule `COc1ccc2[nH]cc(/C=C3\C(=O)Nc4ccccc43)c2c1`, the growth in the assay on DU-145 prostate is 47.1%; in the assay with K-562 leukemia it was 3.31% (active); with MALME-3M melanoma it was 57.5%; in the assay with MDA-MB-231 breast, 38.9%; in the assay with RXF 393 renal, 33.3%; in the assay with SF-268 CNS, 62.5%. Besides, the growth in the assay with SF-295 CNS is 45.5%; in the assay on SF-539 CNS it was 25.8%; in the assay with UACC-257 melanoma, 28.2%; with M14 melanoma, 11%; in the assay with HCT-15 colon, 23.9%; with HT29 colon, 10.7%. Further, the growth in the assay with SNB-75 CNS is 8.46% (active); in the assay on SNB-19 CNS, 73%; in the assay with U251 CNS it was 38.8%; in the assay on PC-3 prostate, 45.3%; in the assay with SK-MEL-5 melanoma, 39.5%; in the assay on UACC-62 melanoma it was 26%. For the same molecule, the growth in the assay with LOX IMVI melanoma is 21.1%.

The values above are taken from PubChem BioAssay (NCI).
